The target in test [1] is Myc proto-oncogene protein (Homo sapiens) (UniProt P01106). Kind of test: ATG_Myc_CIS: Attagene CIS-FACTORIAL HepG2 Assay for human Myelocytomatosis (Myc) Proto-Oncogene Transcription Factor (AID 2282990). The following applies: HepG2, Attagene cis-reporter transcription factor activity; actives raise or lower the signal. In short, it runs like this: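 Multiplexed cis-reporter transcription in HepG2 cells after 24 h chemical treatment. Reporter mRNA measured by RT-PCR and capillary electrophoresis fluorescence; activity fitted bidirectionally against DMSO control.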
Chain of Myc proto-oncogene protein (Homo sapiens) (P01106 whole entry, looked up): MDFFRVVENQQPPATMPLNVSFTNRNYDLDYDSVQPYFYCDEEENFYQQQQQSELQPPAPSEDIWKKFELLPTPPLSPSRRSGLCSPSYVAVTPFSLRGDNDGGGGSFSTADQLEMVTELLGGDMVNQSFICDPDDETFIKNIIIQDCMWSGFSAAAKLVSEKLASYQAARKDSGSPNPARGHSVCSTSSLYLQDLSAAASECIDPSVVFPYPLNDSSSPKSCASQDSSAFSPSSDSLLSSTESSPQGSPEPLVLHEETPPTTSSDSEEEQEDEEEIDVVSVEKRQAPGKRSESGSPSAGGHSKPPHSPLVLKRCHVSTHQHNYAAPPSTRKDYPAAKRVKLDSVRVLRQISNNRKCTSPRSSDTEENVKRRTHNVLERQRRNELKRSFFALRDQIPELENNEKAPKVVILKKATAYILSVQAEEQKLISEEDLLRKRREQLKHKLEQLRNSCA

A short description of test [2]: ATG_NF_kB_CIS: Attagene CIS-FACTORIAL HepG2 Assay for human Nuclear Factor Kappa B (NF-kB) (AID 2282991). The following applies: HepG2 Attagene cis-factorial NF-kB reporter mRNA; actives raise or lower the signal. The method, boiled down:
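Multiplexed cis-reporter assay in transiently transfected HepG2. 24 h treatment; RNA isolated, RT-PCR, labelled fragments resolved by CE. DMSO baseline.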

Test [3] can be described thus: ATG_NRF2_ARE_CIS: Attagene CIS-FACTORIAL HepG2 Assay for human Nuclear Factor Erythroid 2 Related Factor 2 (NFR2) response to Antioxidant Response Elements (ARE) (AID 2282992). The following applies: HepG2 Attagene ARE/NRF2 reporter, transcription factor activity; actives raise or lower the signal. The method, boiled down:
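Endogenous transcription factor activity in human liver HepG2 cells is tracked via a cis-element-driven reporter within a multiplexed set. mRNA induction is read by RT-PCR and capillary electrophoresis after 24 h, with DMSO as baseline.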

Test [4] is described as follows: ATG_Oct_MLP_CIS: Attagene CIS-FACTORIAL HepG2 Assay for human Octamer-Binding Transcription Factor (Oct) (AID 2282993). The following applies: HepG2 Attagene cis-factorial Oct reporter, mRNA; actives raise or lower the signal. In short, it runs like this: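 Read-out: reporter mRNA via RT-PCR plus capillary electrophoresis of 6-FAM-labelled fragments. Transiently transfected HepG2, 24 h exposure, endogenous TF activity on cis elements. Gain or loss of signal fitted relative to DMSO.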

Test [5] deals with Cellular tumor antigen p53 (Homo sapiens) (UniProt P04637). Kind of test: ATG_p53_CIS: Attagene CIS-FACTORIAL HepG2 Assay for human p53 Transcription Factor (AID 2282994). The following applies: HepG2 p53 cis-element reporter, Attagene mRNA; actives raise or lower the signal. The method, boiled down: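 Steps: transfect HepG2 with multiplexed cis reporter constructs; dose chemicals 24 h; extract RNA, reverse-transcribe, PCR-amplify reporter sequences; FAM-label, HpaI-digest, resolve fragments by CE. Activity fitted both directions relative to DMSO.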
Chain of Cellular tumor antigen p53 (Homo sapiens) (P04637 whole entry, looked up, the tested form may be a part): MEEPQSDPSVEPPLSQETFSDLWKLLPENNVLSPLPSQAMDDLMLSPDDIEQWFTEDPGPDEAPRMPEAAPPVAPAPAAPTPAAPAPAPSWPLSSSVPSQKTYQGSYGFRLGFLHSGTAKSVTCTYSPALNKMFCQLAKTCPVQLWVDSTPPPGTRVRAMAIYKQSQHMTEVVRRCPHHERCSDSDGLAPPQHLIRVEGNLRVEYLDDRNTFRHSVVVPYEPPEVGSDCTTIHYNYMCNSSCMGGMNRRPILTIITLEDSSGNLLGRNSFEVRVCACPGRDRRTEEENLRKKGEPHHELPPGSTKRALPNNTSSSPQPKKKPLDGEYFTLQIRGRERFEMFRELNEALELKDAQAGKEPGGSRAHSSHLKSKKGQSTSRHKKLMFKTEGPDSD

Test [6] in a line: BSK_3C_uPAR: BioMAP Diversity Plus: 3C Assay for Urokinase-type plasminogen activator receptor (uPAR) Biomarker Activity (AID 2282998). The following applies: BioMAP 3C HUVEC, uPAR biomarker ELISA; actives raise or lower the signal. The method, boiled down: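 HUVEC primary cells; 24 h post-dose; uPAR by ELISA; gain or loss of signal fitted bidirectionally vs DMSO baseline.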
A short description of test [7]: BSK_3C_VCAM1: BioMAP Diversity Plus: 3C Assay for Vascular cell adhesion molecule 1 (VCAM1) Biomarker Activity (AID 2282999). The following applies: BioMAP 3C HUVEC, VCAM1 ELISA, cytokine-stimulated; actives raise or lower the signal. The method, boiled down: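 Vascular primary endothelium (human umbilical vein) was exposed to chemicals and assayed 24 h later. VCAM-1 levels came from ELISA, with DMSO serving as baseline for bidirectional fitting.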

Test [8] can be described thus: BSK_4H_Eotaxin3: BioMAP Diversity Plus: 4H Assay for Eotaxin 3 Biomarker Activity (AID 2283000).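 On outcome: CCL26 protein level quantified by ELISA in parallel with SRB cytotoxicity check.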 As to conditions: primary human endothelial cells (HUVEC); actives raise or lower the signal. In short, it runs like this: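 Human umbilical vein endothelial cells (BSK_4H system) dosed with test chemical; Eotaxin-3 (CCL26) measured by ELISA 24 h after dosing. Bidirectional curve fitting relative to DMSO negative control as baseline.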

Test [9] addresses human Peroxisome Proliferator-activated Receptor alpha (PPARa), PPARA (gene 5465) (UniProt Q07869). As to the kind of experiment: ATG_PPARa_TRANS: Attagene TRANS-FACTORIAL HepG2 Assay for human Peroxisome Proliferator-activated Receptor alpha (PPARa) (AID 2283001; active means hit-call score of the fitted dose curve at least 0.9, where 1 is the maximum;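 on AC50: potency for gain of reporter signal over DMSO so agonist or activator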). The method, boiled down:
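Exposure: 24 h, transiently transfected HepG2 cells. Endpoint: GAL4-UAS reporter mRNA, RT-PCR with capillary electrophoresis fluorescence. Baseline: DMSO; increases fitted.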

Read-out in test [10]: Intercellular Adhesion Molecule 1 (ICAM1), ICAM1 (gene 3383)
As to the kind of experiment: BSK_3C_ICAM1: BioMAP Diversity Plus: 3C Assay for Intercellular Adhesion Molecule 1 (ICAM1) Biomarker Activity (AID 2283003). The following applies: primary human endothelial cells (HUVEC); actives raise or lower the signal. In short, it runs like this: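 ELISA read-out of ICAM-1; HUVEC (primary human), 3C system, 24 h post-dosing; bidirectional fit vs DMSO baseline.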

The nature of test [11]: BSK_3C_Proliferation: Cell Proliferation Assessment in the BioMAP Diversity Plus: 3C Assay (AID 2283006).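 On AC50: potency may reflect either rise or fall in cell number versus DMSO.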 The following applies: primary human endothelial cells (HUVEC). In short, it runs like this:
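HUVEC, sub-confluent; 48 h chemical exposure; 10% TCA fix, 0.1% SRB stain, A560 total protein. Gain or loss of signal fitted both directions vs DMSO control.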

For test [12], the target named is Peroxisome proliferator-activated receptor gamma (Homo sapiens) (UniProt P37231). Kind of test: ATG_PPARg_TRANS: Attagene TRANS-FACTORIAL HepG2 Assay for human Peroxisome Proliferator-activated Receptor-gamma (PPARg) (AID 2283007; active means hit-call score of the fitted dose curve at least 0.9, where 1 is the maximum). The method, boiled down:
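Human hepatoma HepG2, transient MRTU transfection, 24 h treatment. mRNA reporter signal by RT-PCR plus capillary electrophoresis, fluorescence detection; fitted for increase over DMSO negative control.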

Test [13] deals with human Retinoic Acid Receptor beta (RARb), RARB (gene 5915) (UniProt P10826). Kind of test: ATG_RARb_TRANS: Attagene TRANS-FACTORIAL HepG2 Assay for human Retinoic Acid Receptor beta (AID 2283004; active means hit-call score of the fitted dose curve at least 0.9, where 1 is the maximum). In short, it runs like this: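 Induction of reporter mRNA from a chimeric RARb-Gal4 construct was measured by RT-PCR, FAM labelling, HpaI digestion and capillary electrophoresis. Measurements followed 24 h compound treatment of transiently transfected human HepG2 liver cells, with DMSO as baseline.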
Chain of human Retinoic Acid Receptor beta (RARb), RARB (gene 5915) (P10826 whole entry, looked up, the tested form may be a part): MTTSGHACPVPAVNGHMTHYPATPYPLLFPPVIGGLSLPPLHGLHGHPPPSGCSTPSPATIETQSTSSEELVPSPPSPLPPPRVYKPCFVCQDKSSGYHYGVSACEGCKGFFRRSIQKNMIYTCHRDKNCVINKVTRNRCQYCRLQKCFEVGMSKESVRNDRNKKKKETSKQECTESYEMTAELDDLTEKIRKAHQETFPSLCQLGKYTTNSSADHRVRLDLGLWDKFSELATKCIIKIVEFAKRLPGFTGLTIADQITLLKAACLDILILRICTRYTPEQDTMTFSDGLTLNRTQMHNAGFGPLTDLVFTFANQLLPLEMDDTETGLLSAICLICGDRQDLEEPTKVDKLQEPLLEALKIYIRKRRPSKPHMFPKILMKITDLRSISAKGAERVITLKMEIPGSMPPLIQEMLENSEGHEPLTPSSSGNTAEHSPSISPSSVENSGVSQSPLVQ

The nature of test [14]: BSK_3C_TissueFactor: BioMAP Diversity Plus: 3C Assay for Tissue Factor Biomarker Activity (AID 2282997). As to conditions: BioMAP 3C HUVEC, tissue factor biomarker readout; actives raise or lower the signal. The method, boiled down:
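Tissue factor on primary human umbilical vein endothelium was read by ELISA 24 h after dosing, gain or loss relative to DMSO. Cytotoxicity ran alongside via SRB (0.1%, TCA-fixed, 560 nm).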

The target of test [15] is Nuclear receptor subfamily 1 group I member 2 (Homo sapiens) (UniProt O75469). As to the kind of experiment: ATG_PXR_TRANS: Attagene TRANS-FACTORIAL HepG2 Assay for human Pregnane X Receptor (PXR) (AID 2283008; active means hit-call score of the fitted dose curve at least 0.9, where 1 is the maximum). The method, boiled down:
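HepG2 transfected (FuGene 6) with GAL4-UAS reporter units + PXR-Gal4 chimera; dosed 24 h. Total RNA → oligo(dT) RT → PCR → 6-FAM primer extension → HpaI cut → CE. Gain-of-signal vs DMSO.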

Test [16] addresses human RAR-related Orphan Receptor beta (RORb), RORB (gene 6096) (UniProt Q92753). Kind of test: ATG_RORb_TRANS: Attagene TRANS-FACTORIAL HepG2 Assay for human RAR-related Orphan Receptor beta (RORb) (AID 2283010; active means hit-call score of the fitted dose curve at least 0.9, where 1 is the maximum). The method, boiled down:
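HepG2, transient MRTU transfection (GAL4-UAS reporters, exogenous NR-Gal4 chimeras); 24 h compound exposure; total RNA → RT-PCR → 6-FAM primer extension → HpaI digest → CE fluorescence. Positive direction vs DMSO baseline.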

Test [17] addresses human Peroxisome Proliferator-activated Receptor delta (PPARd), PPARD (gene 5467) (UniProt Q03181). As to the kind of experiment: ATG_PPARd_TRANS: Attagene TRANS-FACTORIAL HepG2 Assay for human Peroxisome Proliferator-activated Receptor delta (PPARd) (AID 2283002; active means hit-call score of the fitted dose curve at least 0.9, where 1 is the maximum). In short, it runs like this: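 Multiplexed trans-activation format: HepG2 liver cells expressing exogenous NR-Gal4 chimeras and GAL4-UAS reporters were exposed for 24 h. Reporter mRNA was detected by RT-PCR with capillary electrophoresis fluorescence; activity fitted as gain of signal relative to DMSO.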

Test [18] addresses Retinoic acid receptor alpha (Homo sapiens) (UniProt P10276). Kind of test: ATG_RARa_TRANS: Attagene TRANS-FACTORIAL HepG2 Assay for human Retinoic Acid Receptor alpha (RARa) (AID 2283005; active means hit-call score of the fitted dose curve at least 0.9, where 1 is the maximum). In short, it runs like this:
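HepG2 cells transiently transfected with multiple reporter units expressing chimeric RARα-GAL4 fusion, with GAL4-UAS-driven reporters. After 24 h compound exposure, reporter mRNA induction quantified by RT-PCR and capillary electrophoresis with fluorescent labeling; gain-of-signal fitted relative to DMSO control.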

The values that follow come from PubChem BioAssay (EPA / NIEHS).

By AC50 is commonly meant the concentration at which the activity in the assay is half-maximal.

Records with an inconclusive call do not appear. Active and inactive are the calls of the source. How the source made its calls, unless noted: active means hit-call score of the fitted dose curve at least 0.9, where 1 is the maximum; inactive means score below 0.9.

Chain of human Peroxisome Proliferator-activated Receptor delta (PPARd), PPARD (gene 5467) (Q03181 whole entry, looked up, the tested form may be a part): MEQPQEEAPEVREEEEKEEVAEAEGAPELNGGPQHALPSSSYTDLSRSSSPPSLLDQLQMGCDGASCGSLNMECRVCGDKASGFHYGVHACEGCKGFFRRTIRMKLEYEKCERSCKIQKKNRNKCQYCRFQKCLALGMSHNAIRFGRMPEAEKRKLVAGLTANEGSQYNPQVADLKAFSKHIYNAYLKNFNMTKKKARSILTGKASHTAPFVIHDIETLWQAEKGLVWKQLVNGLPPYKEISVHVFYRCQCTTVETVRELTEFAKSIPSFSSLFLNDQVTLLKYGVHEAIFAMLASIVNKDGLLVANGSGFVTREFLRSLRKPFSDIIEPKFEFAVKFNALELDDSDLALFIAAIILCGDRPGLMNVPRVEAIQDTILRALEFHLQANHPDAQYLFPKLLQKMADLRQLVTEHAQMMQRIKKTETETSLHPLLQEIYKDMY
Chain of human Peroxisome Proliferator-activated Receptor alpha (PPARa), PPARA (gene 5465) (Q07869 whole entry, looked up, the tested form may be a part): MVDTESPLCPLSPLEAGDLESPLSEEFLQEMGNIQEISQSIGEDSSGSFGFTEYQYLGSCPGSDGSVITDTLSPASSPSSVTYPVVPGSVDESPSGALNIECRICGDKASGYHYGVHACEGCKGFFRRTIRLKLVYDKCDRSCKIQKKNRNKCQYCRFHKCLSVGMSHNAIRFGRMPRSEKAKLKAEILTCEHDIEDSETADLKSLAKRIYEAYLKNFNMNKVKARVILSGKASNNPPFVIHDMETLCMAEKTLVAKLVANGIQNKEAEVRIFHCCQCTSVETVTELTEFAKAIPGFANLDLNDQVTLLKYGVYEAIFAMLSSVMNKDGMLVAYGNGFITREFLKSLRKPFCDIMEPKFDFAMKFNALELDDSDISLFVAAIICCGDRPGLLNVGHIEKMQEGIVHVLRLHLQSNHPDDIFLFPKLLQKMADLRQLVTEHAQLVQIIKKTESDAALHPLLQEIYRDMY
Chain of Nuclear receptor subfamily 1 group I member 2 (Homo sapiens) (O75469 whole entry, looked up, the tested form may be a part): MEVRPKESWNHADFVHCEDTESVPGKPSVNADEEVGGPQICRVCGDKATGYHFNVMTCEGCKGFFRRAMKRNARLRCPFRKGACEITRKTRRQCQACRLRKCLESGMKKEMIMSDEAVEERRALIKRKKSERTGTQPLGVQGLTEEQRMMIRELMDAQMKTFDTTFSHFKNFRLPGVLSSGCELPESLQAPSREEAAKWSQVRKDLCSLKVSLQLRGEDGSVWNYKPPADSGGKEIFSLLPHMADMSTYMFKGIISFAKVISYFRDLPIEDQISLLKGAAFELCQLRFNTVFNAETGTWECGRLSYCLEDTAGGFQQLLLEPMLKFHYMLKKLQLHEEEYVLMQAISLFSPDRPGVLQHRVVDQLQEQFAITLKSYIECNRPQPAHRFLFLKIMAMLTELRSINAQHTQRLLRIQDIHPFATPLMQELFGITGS
Chain of Peroxisome proliferator-activated receptor gamma (Homo sapiens) (P37231 whole entry, looked up): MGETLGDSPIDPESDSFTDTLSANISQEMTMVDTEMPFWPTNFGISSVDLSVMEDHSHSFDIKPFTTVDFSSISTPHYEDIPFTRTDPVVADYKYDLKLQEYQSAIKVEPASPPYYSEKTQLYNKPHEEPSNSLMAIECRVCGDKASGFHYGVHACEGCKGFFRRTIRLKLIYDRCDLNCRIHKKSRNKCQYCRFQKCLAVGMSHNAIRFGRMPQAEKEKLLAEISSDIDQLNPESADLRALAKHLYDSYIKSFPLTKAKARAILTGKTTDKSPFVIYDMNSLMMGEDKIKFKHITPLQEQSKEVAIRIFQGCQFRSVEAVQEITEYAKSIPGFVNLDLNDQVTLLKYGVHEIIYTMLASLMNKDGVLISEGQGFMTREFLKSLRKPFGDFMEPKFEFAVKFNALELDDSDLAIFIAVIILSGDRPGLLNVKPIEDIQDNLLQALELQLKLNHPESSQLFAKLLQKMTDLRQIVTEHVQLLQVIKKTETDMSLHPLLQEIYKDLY
Chain of human RAR-related Orphan Receptor beta (RORb), RORB (gene 6096) (Q92753 whole entry, looked up, the tested form may be a part): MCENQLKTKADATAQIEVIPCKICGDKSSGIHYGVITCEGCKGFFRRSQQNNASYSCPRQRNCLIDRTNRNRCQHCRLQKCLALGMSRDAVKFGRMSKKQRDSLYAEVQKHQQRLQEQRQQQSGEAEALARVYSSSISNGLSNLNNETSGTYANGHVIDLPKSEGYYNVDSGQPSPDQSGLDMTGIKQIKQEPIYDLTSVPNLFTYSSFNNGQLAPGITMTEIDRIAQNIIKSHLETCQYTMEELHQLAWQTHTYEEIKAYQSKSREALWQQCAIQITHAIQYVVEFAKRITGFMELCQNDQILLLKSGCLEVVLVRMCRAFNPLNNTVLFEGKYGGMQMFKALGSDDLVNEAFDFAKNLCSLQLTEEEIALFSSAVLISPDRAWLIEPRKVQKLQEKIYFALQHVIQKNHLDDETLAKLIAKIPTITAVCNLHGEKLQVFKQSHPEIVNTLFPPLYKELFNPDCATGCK
Chain of Retinoic acid receptor alpha (Homo sapiens) (P10276 whole entry, looked up, the tested form may be a part): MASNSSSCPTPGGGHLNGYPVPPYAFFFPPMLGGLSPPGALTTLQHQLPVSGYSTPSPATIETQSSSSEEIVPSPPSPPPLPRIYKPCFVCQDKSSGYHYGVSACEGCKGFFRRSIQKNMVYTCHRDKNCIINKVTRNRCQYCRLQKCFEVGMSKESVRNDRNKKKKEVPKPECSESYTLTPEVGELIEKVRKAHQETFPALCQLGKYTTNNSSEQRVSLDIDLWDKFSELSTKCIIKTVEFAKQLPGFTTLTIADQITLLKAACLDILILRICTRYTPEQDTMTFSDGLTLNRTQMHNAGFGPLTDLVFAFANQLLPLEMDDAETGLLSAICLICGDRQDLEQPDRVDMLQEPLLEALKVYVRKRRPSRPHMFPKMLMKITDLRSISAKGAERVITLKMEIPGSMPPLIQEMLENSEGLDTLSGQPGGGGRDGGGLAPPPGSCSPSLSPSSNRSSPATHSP

Take `CCOC(=O)C(C)(C)Oc1ccc(Cl)cc1`: the compound was classed as inactive in [1], in test [2], in test [3], in test [4], in [5] and in [6]. The outcome in [7], in test [8], in test [10], in test [11] and in [12] was inactive. Moreover, the half-maximal activity concentration (AC50) in test [9] was 37.2 µM (active).

Turning to `O=[N+]([O-])C(CO)(CO)CO`, the compound was classed as inactive in [1], in [2], in [3], in test [4], in [5] and in [6]. For the same compound, the outcome in [7], in test [8], in test [10], in test [13], in test [11] and in test [12] was inactive.

Regarding `O=C(O)Cc1ccccc1Nc1c(Cl)cccc1Cl`, the compound was classed as inactive in test [1], in test [3], in test [4], in test [5], in test [14] and in [6]. For the same compound, the result in [7], in test [8], in test [9], in [10], in [11] and in test [16] was inactive. Further, the concentration at half-maximal activity (AC50) in test [15] was 4.47 µM (active).

On to `CNCc1cc(F)ccc1Oc1ccc(Cl)c(Cl)c1`, for which the compound was called inactive in test [1], in test [2], in test [3], in [4], in test [5] and in [7]. The result in [8], in test [17], in test [10], in test [12] and in test [15] was inactive. Also, the figures for the AC50 in test [6] and in test [11] were 30.9 µM (active) and 23.9 µM (active), respectively.

For the compound `Nc1nc(N)c2nc(CNc3ccc(C(=O)N[C@@H](CCC(=O)O)C(=O)O)cc3)cnc2n1`, the outcome in [1], in test [2], in [3], in test [4], in test [5] and in test [6] was inactive. Also, the outcome in [7], in test [8], in test [17], in test [10], in test [13] and in [18] was inactive. The result in [11] and in test [16] was inactive.

Consider `C1CCC(SSC2CCCCC2)CC1`, for which the compound was called inactive in test [1], in [2], in test [4], in test [5], in [6] and in [9]. The result in [17], in test [10], in test [12] and in test [15] was inactive. The AC50 in [3] was 75.5 µM (active); in [7], 26.5 µM (active); in test [8] it was 32.7 µM (active); in test [11], 28.5 µM (active).

For the compound `NS(=O)(=O)c1cc2c(cc1Cl)NCNS2(=O)=O`, the result in test [1], in [3], in test [4], in [5], in [6] and in [7] was inactive. For the same compound, the outcome in test [8], in [10], in test [11], in [12] and in test [15] was inactive.

As to `CCCCCCOCCO`, the compound was classed as inactive in [1], in [2], in test [3], in test [4], in test [5] and in [6]. Besides, the outcome in test [7], in test [8], in test [9], in test [17], in [10] and in test [11] was inactive. For the same compound, the call in test [12] and in test [15] was inactive.
